Bioassay records deposited in PubChem BioAssay by National Center for Advancing Translational Sciences (NCATS).
Compounds with a hit are over-represented: about 9.4% of the library has one in this group of screens.
SMN2 splice enh = increases expression of the SMN2 splice variant. HEK293 SMN2-luciferase splicing reporter, luminescence, 30-36 h. Potency, µM (series often up to 46.1 µM), for inactives: at the top dose activity change, positive = activation, most hits filed as activators. actives 2.8% (n = 210,000). AID 1458; also: % of control where 0% means no effect; nearly all actives have a fitted effect of over 55% in size
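qHTS luciferase splicing reporter: luminescence rises when SMN2 exon 7 is included in transfected HEK293 cells. Compound exposure lasted 30-36 h at 37C, with 4.5 mM final sodium butyrate as control, followed by a ONE-Glo read.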
NPC1 promoter act = activators of NPC1 promoter. Huh7 NPC1 promoter luciferase reporter, 24 h. Potency, µM (highest dose often 9.22 µM), without a hit: at the top dose activation, actives largely listed as activators. actives 2.4% (n = 320,000); also: % of control where 0% means no effect; nearly all actives have a fitted effect of over 60% in size
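Stably transfected Huh7 (NPC1 promoter→luciferase), 1500 cells/well in Opti-MEM + 10% FBS, 2 h settle, then compound 24 h at 37 °C. Luminescence after 10 min with Amplite reagent.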
ELG1 genotoxic = induces genotoxicity in HEK293T cells with luciferase-tagged ELG1 | HEK293T ELG1-luciferase reporter, luminescence, 16 h | Potency, µM (series often up to 46 µM), without a hit: at the top dose activity change, positive = activation, usual class: activators | actives 1.3% (n = 330,000) | AID 504466; also: % of control where 0% means no effect; nearly all actives have a fitted effect of over 60% in size
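Reporter readout depends on ELG1 protein level, which increases with genetic stress. After 16 hr compound exposure at 37 °C, luciferase activity was quantified using ONE-Glo.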
FLuc counter = counter-screen for miR-21 project: firefly luciferase inhibitors or activators | purified FLuc, Km substrates, luminescence inhibition | Potency, µM (series often up to 57.5 µM), for inactives: top-dose activity change, negative = inhibition, actives largely listed as inhibitors | actives 6.9% (n = 360,000);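 also: plate controls were vehicle for no effect and reference inhibitor for full effect; nearly all actives have a fitted effect of over 55% in size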
Target sequence (P08659 whole entry, looked up): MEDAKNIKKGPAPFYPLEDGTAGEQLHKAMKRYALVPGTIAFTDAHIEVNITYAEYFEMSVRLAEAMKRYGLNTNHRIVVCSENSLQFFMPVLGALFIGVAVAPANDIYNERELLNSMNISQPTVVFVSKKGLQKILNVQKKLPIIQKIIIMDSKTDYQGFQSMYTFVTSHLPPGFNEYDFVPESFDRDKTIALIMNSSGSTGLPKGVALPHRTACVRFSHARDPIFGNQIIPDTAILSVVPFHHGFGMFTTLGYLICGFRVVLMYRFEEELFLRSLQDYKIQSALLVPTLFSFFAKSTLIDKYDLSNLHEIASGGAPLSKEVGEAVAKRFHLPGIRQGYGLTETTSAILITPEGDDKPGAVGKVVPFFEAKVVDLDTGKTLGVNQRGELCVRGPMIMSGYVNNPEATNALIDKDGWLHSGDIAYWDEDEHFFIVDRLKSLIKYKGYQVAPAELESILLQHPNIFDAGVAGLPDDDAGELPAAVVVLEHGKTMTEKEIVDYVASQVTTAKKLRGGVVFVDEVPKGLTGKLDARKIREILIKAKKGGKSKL
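Biochemical qHTS of compounds, final roughly 60 µM downward over six points, against 10 nM purified firefly luciferase using Km concentrations of substrates (10 uM D-luciferin, 10 uM ATP) in Tris acetate pH 7.5 buffer; luminescence output.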
Rab9 promoter act = activators of Rab9 promoter; Huh7 Rab9 promoter-luciferase reporter, luminescence, 24 h; Potency, µM (top dose mostly 9.22 µM), without a hit: at the highest dose activation, negative = inhibition, hits mostly activators; actives 2.8% (n = 320,000); also: % of control where 0% means no effect; nearly all actives have a fitted effect of over 60% in size
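Rab9 promoter-driven luciferase in stably transfected Huh7 cells; 1500 cells/well rested 2 h, exposed to compound in DMSO for 24 h at 37 °C, 5% CO2. Luminescence read 10 min after adding luciferase reagent at ambient temperature.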
ELG1 DNA repair = inhibitors of ELG1-dependent DNA repair in HEK293T cells. HEK293T ELG1-luciferase reporter, luminescence, 16 h; DNA damage induced by 5-fluorouridine. Potency, µM (highest dose often 46.1 µM), for the others: top-dose activity change, negative = inhibition, hits mostly inhibitors. actives 2.3% (n = 330,000); also: % is scaled to controls: 0 for no effect and ±100 for the full control effect; nearly all actives have a fitted effect of over 55% in size
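Reporter activity after DNA damage by 5-fluorouridine is monitored. Compound-treated cells incubate 16 hr at 37 °C, then ONE-Glo is added for 30 min before luminescence reading.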
Starred values were filed as active, the others as inactive; ? = inconclusive; . = no result shown; [ ] = remark or other dose. Calls follow the shape of the dose curve; as a rule, active = well fitted curve in the direction sought with a large enough effect; inconclusive = small, poorly fitted or top-dose-only effect, or another doubt; inactive = no such curve, though single readings can be large; an effect the other way counts as inactive or inconclusive. Potency is read from the fitted curve at half-maximal effect.

SMILES | SMN2 splice enh | NPC1 promoter act | ELG1 genotoxic | FLuc counter | Rab9 promoter act | ELG1 DNA repair
COc1cc(/C=C2\C(=N)N3N=C(S(C)(=O)=O)SC3=NC2=O)ccc1OC(=O)c1ccco1 | . | 0.1% | -0.6% | 19µM* | 2.4% | -1.1%
O=C(Nc1ccc(OC(=O)c2cccs2)cc1)c1ccco1 | 19.0% | 0.0% | ? | 2.69µM* | 9.7% | ?
CC(=O)Oc1ccc2occ(C(=O)c3cccs3)c2c1 | -1.4% | ? | ? | 13.5µM* | ? | ?
CC(=O)Nc1ccccc1C(=O)C(=O)O | 3.6% | 2.1% | 1.4% | -1.8% | -0.3% | 12.0%
COc1ccc(C(=O)NCC(=O)n2nc(C)cc2C)cc1OC | -1.3% | -2.1% | 0.8% | -1.7%[2.3 µM] | 1.7% | 4.8%
Cc1cc(C)n(-c2nc(-c3ccc(Cl)cc3)cs2)n1 | 13.1% | ? | ? | 5.36µM* | 3.55µM* | ?
COc1cc(C(=O)O/N=C(\N)c2ccccn2)cc(OC)c1OC | . | 23.1% | ? | -18.7% | 27.6% | ?
CCOC(=O)c1cc(S(=O)(=O)Nc2cc(OC)ccc2OC)[nH]n1 | . | . | . | -14.6% | . | .
COc1ccc(OC)c(NC(=O)CSc2ncnc3c2cnn3-c2ccccc2Cl)c1 | -107.1% | -27.4% | -14.2% | 2.0% | -30.4% | 9.2µM*
O=C(c1cccc(Cl)c1)N1CCN(c2ncnc3c2cnn3-c2ccccc2)CC1 | -37.0% | -4.7% | -7.0% | -15.1% | -17.3% | 11.6µM*
CC(=O)N1CCc2c(sc3c2c(=O)n(-c2ccccc2)c(=O)n3CC(=O)c2ccc(F)cc2)C1 | -10.5% | . | . | -2.7% | . | .
COc1ccc(C(=O)CC(=O)c2ccccc2O)cc1OC | ? | 10.6% | ? | ? | -3.6%[1.84 µM] | ?
COc1cccc2cc(-c3nc(-c4cccs4)no3)c(=O)oc12 | -7.9% | . | . | 0.0757µM* | . | .
Cc1ccc(NC(=O)Cn2c(=O)n(Cc3ccco3)c(=O)c3oc4ccccc4c32)cc1C | . | . | . | 7.6% | . | .
Cn1cccc1C(=O)OCc1cc(-c2ccco2)on1 | . | 3.55µM* | ? | 23.9µM* | 3.16µM* | ?
CCOC(=O)Cc1csc(N/N=C/c2ccc(C(F)(F)F)cc2)n1 | -21.7% | -4.9% | 3.0% | 0.6% | 1.9% | ?
CC(C)(C)c1nc(NC(=O)Nc2ccccc2)sc1Br | -3.0% | 27.8% | -5.2% | 19µM* | ? | ?
O=C(CSc1ccc(-c2ccccn2)nn1)c1ccccc1 | -24.4% | 22.7% | ? | ? | ? | ?
N#C/C(=C(/O)CN1CCCC1)c1nc(-c2ccccc2)cs1 | . | 3.98µM* | ? | 19µM* | 3.16µM* | ?
CCc1ccc(NC(=O)c2noc3c2CCCCC3)cc1 | 10µM* | 0.708µM* | ? | 2.13µM* | 0.631µM* | ?
COc1cccc(-c2ncc3ccccc3c2COC(=O)c2ccco2)c1 | . | -1.3% | 0.6% | -15.3% | -3.8% | ?
Cn1nnc2c(N3CCN(c4ccccc4Cl)CC3)ncnc21 | . | . | . | -13.4% | . | .
O=c1cc(-c2ccccc2)nc2nc[nH]n12 | -21.9% | -0.7% | -0.1% | ? | 5.9% | -0.1%
CC(=O)Nc1nnc(SCc2cccc(F)c2)s1 | . | 15.3% | ? | -10.5% | 20.1% | ?
CCc1ccc2oc(-c3cccc(NC(=O)c4cccnc4)c3)nc2c1 | 16.3% | ? | -1.6% | 1.35µM* | ? | ?
SMILES | SMN2 splice enh | NPC1 promoter act | ELG1 genotoxic | FLuc counter | Rab9 promoter act | ELG1 DNA repair
Cc1cc(C2(c3cc(C)c(O)cc3C)OS(=O)(=O)c3ccccc32)c(C)cc1O | -8.0% | . | . | . | . | .
CCCCC(=O)NC(=S)Nc1cccc(C(=O)O)c1 | . | 27.7% | 9.1% | 23.9µM* | 20.5% | ?
Cc1ccc(/C=C/C(=O)Nc2cc(S(N)(=O)=O)ccc2O)cc1 | 2.2% | 4.4% | 0.9% | 15.1µM* | 17.2% | -0.7%
CC(=O)Nc1ccc(NC(=O)CSc2nnc(NC(=O)c3ccco3)s2)cc1 | . | 8.4% | 6.0% | 16.9µM* | 15.7% | 18.7%
Cc1cccc(-c2noc(CN(C3CCCCC3)S(=O)(=O)c3ccc(F)cc3)n2)c1 | -7.0% | . | . | -9.0% | . | .
CCOc1ccc2nc(NC(=O)Nc3cccs3)sc2c1 | 2.82µM* | ? | 2.59µM* | 0.757µM* | 1.58µM* | ?
O=C1CCC=C1C(O)c1ccc2c(c1)OCO2 (stereo not drawn) | 1.4% | . | . | . | . | .
Cc1cccc(C)c1NC(=O)Cn1c(=O)n(Cc2ccco2)c(=O)c2ccc(C(=O)NC3CCCC3)cc21 | -3.1% | . | . | 1.6% | . | .
CCc1nc2ccccc2n(CCOCCn2c(=O)c(CC)nc3ccccc32)c1=O | 1.8% | 17.4% | -13.6% | -1.3% | 4.7% | 23.1µM*
CN(C)c1ccc(N=Nc2ccccc2C(=O)OCC(=O)NCC2CCCCC2)cc1 | 23.7% | 8.4% | -3.0% | 4.78µM* | 19.6% | ?
COc1cccc(CNC(=O)c2ccc3c(c2)N(Cc2ccc(F)cc2Cl)C(=O)c2ccccc2S3)c1 | . | . | . | 2.9% | . | .
CCOc1ccc2nc(NC(=O)Cn3cnc4c3c(=O)n(C)c(=O)n4C)sc2c1 | -1.0% | 17.1% | 8.4% | ? | 7.3% | 13.4%
COc1ccc(N2CCN(C(=O)CSc3nnc4n3C(C)(C)Cc3ccccc3-4)CC2)cc1 | -71.5% | 1.1% | -27.5% | 0.7% | -3.8% | 20.6µM*
O=C(Nc1ccc(F)c(F)c1)c1cc(S(=O)(=O)N2CCN(c3ccccn3)CC2)ccc1F | -20.3% | -0.8% | -10.4% | 1.4% | -1.9% | 16.4µM*
COc1ccccc1-n1cnc2cc(C(=O)NCc3ccco3)ccc21 | 16.5% | -1.1% | 15.6% | -17.0% | 0.9% | 0.3%
O=C(/C=C/c1cccc([N+](=O)[O-])c1)Nc1cc(C(=O)O)cc(C(=O)O)c1 | -45.3% | -9.5% | -9.0% | -17.9% | 1.6% | 6.2%
COc1ccc(OC)c(CNC(=O)c2nn(-c3ccc(OC)c(Cl)c3)c(=O)c3c2c2ccccc2n3C)c1 | 9.5% | . | . | 0.8% | . | .
Cc1ccc(O)c(-c2cc(-c3ccc(F)cc3)no2)c1 | . | -32.7% | 2.06µM* | 0.953µM* | -33.2% | ?
O=C(Cn1ncc2c3ccccc3n(Cc3ccccc3)c2c1=O)NCCCN1CCCCC1 | 8.8% | . | . | 1.4% | . | .
Cc1ccc2oc(-c3ccccc3)c(C(=O)O)c(=O)c2c1 | ? | 3.55µM* | ? | 21.3µM* | ? | ?
COc1ccc(/C=N/Nc2nnc(Cc3ccccc3)c(=O)[nH]2)cc1OC | . | ? | 13.9% | 1.69µM* | 26.0% | ?
Cc1ccc(S(=O)(=O)N2CCCCC2)cc1 | . | -3.1% | -2.8% | -1.6% | 1.0% | -0.9%
Cc1ccc(/C=N/Nc2ccc(C(=O)O)cc2)o1 | 10µM* | 0.708µM* | ? | 6.75µM* | 0.398µM* | ?
